Assay results published in PubChem BioAssay.
For part of these data: Measured potencies and affinities stand elsewhere. The source made the active and inactive calls.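 The calls were made as follows, unless noted: active = fitted half-maximal concentration within the tested range, moderate curve steepness, significant signal drop, and little compound fluorescence or bead-linkage interference; inactive = the rest.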

Assays:
[1] = molecular target: Cell division control protein 42 homolog (Homo sapiens) (UniProt P60953); assay: activated mutant Cdc42 GTP-binding inhibitors, dose response, biochemical, multiplex bead flow cytometry, Bodipy-FL-GTP (AID 1333;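 active = fitted half-maximal concentration within the tested dose range, moderate curve steepness, a statistically real signal drop, and little compound fluorescence or tag-binding interference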)
Chain of Cell division control protein 42 homolog (Homo sapiens) (P60953 whole entry, looked up): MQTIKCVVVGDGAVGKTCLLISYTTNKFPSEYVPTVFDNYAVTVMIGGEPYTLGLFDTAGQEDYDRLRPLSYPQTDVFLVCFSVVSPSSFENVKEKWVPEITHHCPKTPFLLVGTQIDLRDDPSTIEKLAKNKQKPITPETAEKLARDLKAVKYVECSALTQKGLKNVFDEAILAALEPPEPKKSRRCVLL

[2] = molecular target: Cell division control protein 42 homolog (Homo sapiens) (UniProt P60953); assay: wildtype Cdc42 GTP-binding inhibitors, dose response, biochemical, multiplex bead flow cytometry, Bodipy-FL-GTP (AID 1334); conditions: bead-based flow cytometry, Bodipy-FL-GTP binding to GST-Cdc42; at 100 µM (top of the series) unless noted
[3] = molecular target: GTPase HRas (Homo sapiens) (UniProt P01112); assay: inhibitors of GTP binding to wildtype Ras, dose response, biochemical, multiplex bead flow cytometry (AID 1335;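 active = fitted half-maximal concentration within 10 nM to 100 µM, steepness 0.5 to 2, significant signal drop, low assay interference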); conditions: bead-based flow cytometry, Bodipy-GTP binding to GST-Ras; at 100 µM (top of the series) unless noted
Chain of GTPase HRas (Homo sapiens) (P01112 whole entry, looked up): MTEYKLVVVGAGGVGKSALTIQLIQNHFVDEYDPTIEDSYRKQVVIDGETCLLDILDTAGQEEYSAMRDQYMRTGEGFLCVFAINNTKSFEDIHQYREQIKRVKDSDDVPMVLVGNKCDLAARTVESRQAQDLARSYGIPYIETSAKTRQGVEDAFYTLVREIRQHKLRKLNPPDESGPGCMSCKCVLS

[4] = system: Ras-related protein Rab-7a (dog), GTP binding; assay: Rab7 GTP binding inhibitors, potency, dose response, biochemical, wildtype, multiplex bead flow cytometry (AID 1336; call rule not given here)
[5] = molecular target: Ras-related C3 botulinum toxin substrate 1 (Homo sapiens) (UniProt P63000); assay: wildtype Rac1 GTP binding inhibitors, dose response, biochemical, multiplex bead flow cytometry (AID 1340;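 active = dose curve with midpoint inside tested range, moderate steepness, plateau gap beyond fit error, low compound glow and bead-link interference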); conditions: GST-Rac1 beads, Bodipy-FL-GTP binding; at 100 µM (top of the series) unless noted
[6] = molecular target: GTPase HRas (Homo sapiens) (UniProt P01112); assay: activated Ras mutant GTP binding inhibitors, dose response, biochemical, multiplex bead flow cytometry (AID 1341;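 active = dose-response curve with midpoint inside the tested range, moderate steepness, significant amplitude and little compound fluorescence or bead-attachment interference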;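 also: GST-tagged constitutively activated Ras mutant immobilized on beads and multiplexed with other GTPases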)

Structure (SMILES) | outcome [1] | fluorescence, percent of control (lower = inhibition) [2] [%] | GTP binding, percent of control [3] [%] | outcome [4] | GTP binding signal, raw median fluorescence (lower = inhibition) (MCF (arbitrary fluorescence units)) [5] | outcome [6]
COc1cc(/C=N/Nc2ccc(S(N)(=O)=O)cc2)cc(OC)c1OC | inactive | 31.7 | 75.4 | inactive | 175 | inactive
COC(=O)c1ccc(/C=N/Nc2nc(-c3ccc(Cl)cc3Cl)cs2)cc1 | inactive | 39.1 | 81.6 | inactive | 242 | inactive
COC(=O)COc1ccc(/C=N/NC(=O)c2ccc(N(Cc3ccccc3)S(C)(=O)=O)cc2)cc1 | inactive | 39.7 | 55.5 | inactive | 124 | inactive
Cc1nc(N/N=C/c2ccc(O)cc2)c2cnn(-c3ccccc3)c2n1 | inactive | 30.2 | 73.5 | inactive | 191 | inactive
Nc1[nH]n2c(=O)c3c(nc2c1N=Nc1ccccc1)CCCC3 | inactive | 31 | 41.6 | inactive | 109 | inactive
COc1ccccc1CNC(=O)c1c(N)n(CCCN2CCOCC2)c2nc3ccccc3nc12 | inactive | 44.4 | 89.9 | inactive | 214 | inactive
CCc1ccc(OCc2ccc(C(=O)O)o2)cc1 | inactive | 60.7 | 90.3 | inactive | 35.2 | inactive
O=C(CSc1ncccc1C(=O)O)c1ccc2ccccc2c1 | inactive | 48.7 | 66.6 | inactive | 0 | inactive
Cc1cc(-c2n[nH]c(=S)n2/N=C/C(Cl)=C/c2ccccc2)n[nH]1 | inactive | 33.9 | 78.7 | inactive | 229 | inactive
Cc1cccc(C)c1CNc1ncccc1C(=O)O | inactive | 59 | 215 | inactive | 56.4 | inactive
CCOc1cc(/C=N/NC(=O)c2cccs2)cc([N+](=O)[O-])c1O | inactive | 25.2 | 57.7 | inactive | 108 | inactive
COc1cc2c(cc1OC)-c1cc(NC3CCCCCCC3)nc(=O)n1CC2 | inactive | 33.3 | 68.6 | inactive | 142 | inactive
O=C(NC1CCCCC1)C(c1ccco1)N(Cc1ccco1)C(=O)c1ccco1 (stereo not given) | inactive | 90.7 | 174 | inactive | 176 | inactive
Cc1ccccc1NC(=O)C1CCCN1S(=O)(=O)c1cccc2cccnc12 (stereo not given) | inactive | 39.1 | 84.8 | inactive | 322 | inactive
O=C(COc1cc(Cl)ccc1Cl)Nc1nnc(CC(=O)N2CCOCC2)s1 | inactive | 90.6 | 152 | inactive | 178 | inactive
COc1ccc(-c2cc(=O)c(C(=O)c3ccc(C)cc3)n[nH]2)cc1 | inactive | 35.8 | 80.8 | inactive | 317 | inactive
O=C(O)c1cc(C(=O)O)cc(-c2ccc(/C=c3/sc4nc5ccccc5n4c3=O)o2)c1 | inactive | 30 | 72.3 | inactive | 185 | inactive
Cc1cc(C)cc(Nc2cc(C(=O)O)c3ccccc3n2)c1 | inactive | 58.9 | 80.4 | inactive | 30.7 | inactive
O=c1n(Cc2ccc(Cl)cc2)c2sc3c(c2c2ncnn12)CCCC3 | inactive | 78.9 | 126 | inactive | 146 | inactive
Cc1ccc(/C=C/C(=O)c2ccccc(=O)c2O)cc1C | inactive | 37.3 | 81.8 | inactive | 245 | inactive

Structure (SMILES) | outcome [1] | fluorescence, percent of control (lower = inhibition) [2] [%] | GTP binding, percent of control [3] [%] | outcome [4] | GTP binding signal, raw median fluorescence (lower = inhibition) (MCF (arbitrary fluorescence units)) [5] | outcome [6]
COc1ccc(N/C=C/c2nc(SC)nnc2C)cc1 | inactive | 31.3 | 72.4 | inactive | 183 | inactive
COC(=O)c1cn(CCOc2ccccc2)c2ccccc12 | inactive | 34.2 | 83 | inactive | 225 | inactive
COc1cc2c(C)nc3c(c(C)nn3-c3ccccc3)c2cc1OC | inactive | 32.3 | 71.7 | inactive | 167 | inactive
COCCN(C(=S)Nc1cc(C)ccc1C)C(C)c1cccnc1 (stereo not given) | inactive | 52.6 | 63.7 | inactive | 212 | inactive
O=C(CNC(=O)Cc1ccccc1)N=Nc1c(O)n(Cc2ccc3c(c2)OCO3)c2ccccc12 | inactive | 36.1 | 48.5 | inactive | 112 | inactive
COCCNC(=S)Nc1cc(OC)c(OC)cc1C#N | inactive | 40.8 | 74.7 | inactive | 144 | inactive
Nc1c([N+](=O)[O-])cc(-c2cnc[nH]2)cc1[N+](=O)[O-] | inactive | 38.5 | 81.1 | inactive | 190 | inactive
COc1cc(Cl)c(C)cc1NCc1sc(C(=O)O)cc1C | inactive | 58.6 | 82 | inactive | 29.9 | inactive
N#C/C(=C\c1cccnc1)c1nc2ccccc2[nH]1 | inactive | 32.6 | 82.7 | inactive | 251 | inactive
Cc1ccc(OCCn2cc(C(=O)O)c3ccccc32)cc1C | inactive | 60.4 | 85.4 | inactive | 32.5 | inactive
Cc1nc(-c2cnn(-c3ccccc3)c2)c2cc(C)oc2n1 | inactive | 61.7 | 140 | inactive | 140 | inactive
Cn1cc(C(=O)N2CCc3ccccc3C2)c(=O)c2cc(S(=O)(=O)N3CCCCC3)ccc21 | inactive | 60.6 | 110 | inactive | 370 | inactive
NC(=O)c1c(NC(=O)c2cnccn2)sc2c1CCCC2 | inactive | 94.1 | 134 | inactive | 217 | inactive
Cc1nc2cccc(C)n2c(=O)c1Cl | inactive | 38.6 | 83.8 | inactive | 255 | inactive
Cc1c(NC(=O)CCN2C(=O)c3ccccc3C2=O)c(=O)n(-c2ccccc2)n1C | inactive | 42.1 | 90.3 | inactive | 322 | inactive
Cc1ccccc1CSc1ncccc1C(=O)O | inactive | 74.5 | 87.9 | inactive | 48.3 | inactive
Cc1nnc2ccc(-c3cccc(NC(=O)c4ccc(Br)o4)c3)nn12 | inactive | 34.5 | 81.8 | inactive | 206 | inactive
CCCOc1ccc(C(CC(=O)O)NC(=O)c2sc3ccccc3c2Cl)cc1 (stereo not given) | inactive | 28.6 | 78.9 | inactive | 258 | inactive
Cc1ccc(S(=O)(=O)Cc2ccc(C(=O)N3CCN(c4cc(C)ccc4C)CC3)o2)cc1 | inactive | 35 | 59.9 | inactive | 0 | inactive
Cc1cccc(C)c1NC(=O)CSc1ccc([N+](=O)[O-])cn1 | inactive | 85.9 | 97.1 | inactive | 246 | inactive

Structure (SMILES) | outcome [1] | fluorescence, percent of control (lower = inhibition) [2] [%] | GTP binding, percent of control [3] [%] | outcome [4] | GTP binding signal, raw median fluorescence (lower = inhibition) (MCF (arbitrary fluorescence units)) [5] | outcome [6]
COc1ccccc1C(=O)N=Nc1c(O)[nH]c2ccc([N+](=O)[O-])cc12 | inactive | 23.9 | 51.1 | inactive | 115 | inactive
Cc1ccc(C2=NN(CCC(=O)NCc3ccc4c(c3)OCO4)C(=O)CC2)cc1 | inactive | 51.3 | 60.2 | inactive | 207 | inactive
CC(C)(C)c1ccc(OCCn2cc(C(=O)O)c3ccccc32)cc1 | inactive | 57.9 | 82.9 | inactive | 30.4 | inactive
COc1ccc(CC(=O)c2ccccc2C(=O)O)cc1 | inactive | 153 | 143 | inactive | 368 | inactive
O=C(CCN1CCCC1Cc1ccccc1)c1ccc2c(c1)OCCO2 (stereo not given) | inactive | 31.5 | 82.4 | inactive | 236 | inactive
CC1Cc2ccccc2N1S(=O)(=O)c1cccc(C(=O)NCCCO)c1 (stereo not given) | inactive | 38.5 | 85.5 | inactive | 323 | inactive
Cc1noc(/C=C/c2ccc(-c3ccccc3Cl)o2)c1[N+](=O)[O-] | inactive | 125 | 171 | inactive | 199 | inactive
COC(=O)CSc1nc2cc(Cl)ccc2c(=O)n1C1CCCC1 | inactive | 98 | 180 | inactive | 186 | inactive
O=C(Cn1c(-c2cscn2)nc2ccccc21)Nc1cc(F)ccc1F | inactive | 33.9 | 75.9 | inactive | 210 | inactive
O=C(O)c1nnn(Cc2ccc(Br)cc2)c1C(=O)O | inactive | 58.8 | 80.4 | inactive | 30.6 | inactive
COc1cccc(Nc2c(F)c(F)c(F)c(F)c2C(=O)O)c1 | inactive | 53.4 | 60.7 | inactive | 0 | inactive
CCOC(=O)c1cccnc1SCCc1ccccc1 | inactive | 125 | 155 | inactive | 95.5 | inactive
Cn1nc(C(=O)Nc2cccnc2)c2ccccc2c1=O | inactive | 49 | 111 | inactive | 135 | inactive
Cc1ccc(C(=O)Nn2c(O)c(C=C3N=c4ccccc4=N3)sc2=S)cc1 | inactive | 47.7 | 50.4 | inactive | 129 | inactive
CCc1nnc(NC(=O)CCC(=O)N2CCN(c3ccccn3)CC2)s1 | inactive | 94 | 163 | inactive | 190 | inactive
Cc1ccc(CSc2nnc(-c3ccccc3N)c(=O)[nH]2)cc1 | inactive | 34.1 | 80.1 | inactive | 259 | inactive
O=C(O)c1ccc(Nc2nc(-c3cccnc3)nc3ccccc23)cc1 | inactive | 27.9 | 66.3 | inactive | 142 | inactive
COc1ccccc1C(=O)Nc1nc(-c2ccc3c(c2)OCCO3)cs1 | inactive | 28.6 | 77 | inactive | 216 | inactive
Cc1nnc(OC(C)C)c2nn(-c3ccccc3F)c(C)c12 | inactive | 55.1 | 69.3 | inactive | 0 | inactive
O=C(O)c1cccnc1SCc1cccc(F)c1 | inactive | 78.4 | 92.9 | inactive | 52.6 | inactive
